Measurements: PubChem BioAssay AID2158 (National Center for Advancing Translational Sciences (NCATS), 2009)
“And” between values parts separate entries of the source, which are not always exact repeats. Identical values can stand only once. Results filed as inconclusive are left out. A number with no mark means an inactive call. The source made the active and inactive calls. Calls follow the shape of the dose curve; as a rule, active = well fitted inhibition curve with a large enough effect; inconclusive = small, poorly fitted or top-dose-only effect; inactive = no such curve, though single readings can be large or run the other way.

Molecular target: Cruzipain (Trypanosoma cruzi) (UniProt P25779)
Assay: Confirmation qHTS Assay for Inhibitors of Cruzain; also: nearly all actives have a fitted effect of over 40% in size;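 as to activity change, negative = inhibition: plate controls were uninhibited enzyme control for no effect and buffer wells lacking enzyme for full effect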
Conditions: purified cruzain, Z-FR-AMC fluorescence, 0.01% Triton
In short: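 Reaction progress from the 60 s rise in AMC fluorescence (ex 360, em 450 nm) after adding 2 uM Z-FR-AMC. Before this, 1.5 nM cruzain sat 15 min at room temperature with compound in pH 5.5 acetate buffer with 5 mM DTT and 0.01% Triton X-100.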
Potency is read from the fitted curve at half-maximal effect.

Sequence of Cruzipain (Trypanosoma cruzi) (P25779 123-467 limits assumed): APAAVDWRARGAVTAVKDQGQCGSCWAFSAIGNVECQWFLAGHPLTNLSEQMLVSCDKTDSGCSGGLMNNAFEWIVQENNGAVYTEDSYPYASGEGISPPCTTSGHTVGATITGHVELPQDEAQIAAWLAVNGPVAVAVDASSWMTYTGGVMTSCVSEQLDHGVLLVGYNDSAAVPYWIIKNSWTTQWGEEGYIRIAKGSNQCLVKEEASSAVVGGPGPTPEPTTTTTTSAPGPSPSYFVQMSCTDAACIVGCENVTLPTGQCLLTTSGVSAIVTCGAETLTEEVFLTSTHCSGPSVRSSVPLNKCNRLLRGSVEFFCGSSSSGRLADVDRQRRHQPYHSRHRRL

| SMILES | Potency | activity change, negative = inhibition [%] |
| --- | --- | --- |
| COc1ccc(-c2cnnn2-c2ccc(NC(=O)/C=C/c3ccc(OC)c(OC)c3)cc2)cc1 | 15.8 µM (active) | – |
| Cc1ccc(C)c(OCCn2c(CCNC(=O)C3CCCCC3)nc3ccccc32)c1 | 0.0708 µM (active) | – |
| Cc1ccccc1OCC(=O)NCC(=O)OCC(=O)c1ccc(-c2ccccc2)cc1 | – | -15.9 |
| CC(C)(C)OC(=O)NCC(=O)NNC(=O)c1cc2ccccc2[nH]1 | – | -2.11 |
| Cc1ccccc1OCC(=O)NCC(=O)OCc1cccc2ccccc12 | – | -2.79 |
| COc1cccc(C(=O)NC2CCN(C#N)CC2)c1 | – | -6.95 |
| N#Cc1nc(Nc2cccc(Br)c2)nc(NC2CCCC2)n1 | 0.1 µM (active) | – |
| COc1ccc(/C=C/C(=O)Nc2ccc(-n3nncc3-c3ccccc3)cc2)cc1OC | 14.1 µM (active) | – |
| CCOc1nc(C#N)nc(N2CCCCC2)n1 | 2.51 µM (active) and 3.55 µM (active) | – |
| O=C(NC1CC1)c1ccc2nc(-c3ccco3)c(-c3ccco3)nc2c1 | 14.1 µM (active) | – |
| O=C(NCCc1nc2ccccc2n1CCOc1ccccc1)C1CCCCC1 | 0.794 µM (active) | – |
| N#Cc1nc(Nc2cc(F)cc(F)c2)c2ncn(C3CCCC3)c2n1 | 0.0224 µM (active) | – |
| O=C(NCCc1nc2ccccc2n1CCOc1cccc2ccccc12)C1CCCCC1 | – | -11.4 |
| O=C(NCc1ccc2c(c1)OCO2)c1ccc2c(c1)N(Cc1c(F)cccc1Cl)C(=O)c1ccccc1S2 | – | 3.42 |
| O=C(CNC(=O)C1CCCCCC1)OC(C(=O)Nc1cc(C(F)(F)F)ccc1Cl)c1ccccc1 (configuration not stated) | 7.08 µM (active) | – |
| CCCNC(=O)Cn1c(SCc2ccccc2C)nc2ccncc21 | – | -2.3 |
| Cc1cccc(C)c1OCCn1c(CCNC(=O)C2CCCCC2)nc2ccccc21 | 1.12 µM (active) | – |
| CC(C)(C)C(=O)O/N=C1/C(=O)N(c2ccccc2)c2ccccc21 | – | -24.3 |
| COC(=O)CCC(C)C1CCC2C3CC[C@H]4CC(O)CC[C@@]4(C)C3CC(O)[C@]12C (some centres not stated) | – | -8.27 |
| O=C(Nc1cc(C(F)(F)F)ccc1Cl)C(O)Cc1ccccc1 (configuration not stated) | – | -18.4 |
| COc1ccc(C(=O)NCC(=O)OCC(=O)c2ccc3ccccc3c2)cc1 | 15.8 µM (active) | – |
| O=C(CNC(=O)c1ccc(-c2ccccc2)cc1)OC(C(=O)Nc1cc(C(F)(F)F)ccc1Cl)c1ccccc1 (configuration not stated) | – | -19.3 |
